FECH inh: human FECH heme synthesis enzyme inhibition; 20,000 compounds, 3.3% hits; AID 1671448; P22830; calls only at 10 µM (by protocol); purified FECH, Ni-mesoporphyrin absorbance 550 nm;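 active = enzyme reaction rate more than 3 SD below the solvent-only control wells on the same plate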;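 also: lower slope than DMSO wells means FECH inhibition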
Starred values were filed as active, the others as inactive; i = inactive; + = active, no number. This excerpt belongs to a sample that is enriched for hits.

SMILES	FECH inh
O=C(Nc1ccon1)c1cccn(Cc2cccc(Cl)c2)c1=O	+
CSc1ccc(C(=O)C2CCCN(CCN3CCCC3=O)C2)cc1 (centres undefined)	i
CCOC(=O)Cc1csc(NC(=O)c2cccn(Cc3ccccc3Cl)c2=O)n1	i
CCOC(=O)Cc1csc(NC(=O)c2cccn(Cc3cc(C)ccc3C)c2=O)n1	i
NC(=O)c1ccccc1NC(=O)c1cccn(Cc2cccc(Cl)c2)c1=O	i
